aSyn rescue = inhibitors of alpha-synuclein toxicity in yeast | Yeast expressing alpha-synuclein, growth rescue, BacTiter-Glo, 24 h | Potency, µM (doses to about 46.1 µM), inactives show at the top dose growth rescue (activation), most hits filed as activators | hit rate 0.14% among 370,000 | AID 652106; also: % of control where 0% means no effect; nearly all actives have a fitted effect of over 65% in size
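Rescue of yeast growth: cells expressing toxic alpha-synuclein, induced in galactose at OD600 0.02, incubated with compound 24 h at 30 C. ATP luminescence quantified growth; inhibitors of toxicity appear as activators.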
TDP-43 yeast inh = inhibitors of TDP-43 toxicity in yeast | TDP-43 expressing yeast growth rescue, BacTiter-Glo, 24 h | hit rate 1.8% among 410,000 | Potency, µM (titrated, usually from 46.1 µM), inactives show at the top dose growth rescue (activation), most hits filed as activators; also: % of control where 0% means no effect; nearly all actives have a fitted effect of over 50% in size
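In this qHTS, compounds that restore growth of yeast expressing TDP-43 appear as activators. Cells (OD600=0.02, galactose medium, raffinose-pregrown) are incubated with compound 24 hr at 30 deg C and growth is quantified by BacTiter-Glo.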
FUS suppressor = rescues growth of FUS-expressing yeast | S. cerevisiae FUS-expressing, growth rescue, OD600, 24 h | Potency, µM (titrated, usually from 76.6 µM), hits mostly activators | hit rate 0.24% among 390,000;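 also: plate controls were DMSO vehicle for no effect and reference control for full effect; nearly all actives have a fitted effect of over 55% in size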
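Quantitative HTS measuring growth restoration of FUS-toxic yeast. Galactose-induced cells (OD 0.005) were exposed 24hr at 30C to compounds at several concentrations, then absorbance at 600 nm was recorded.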
Abeta rescue = A-beta toxicity reversal in yeast. yeast expressing A-beta42, growth rescue, OD600, 48 h; response scale: 0% DMSO, 100% iron-clioquinol control. Potency, µM (highest dose often 46.1 µM), most hits filed as activators. hit rate 0.063% among 410,000. AID 1347071; also: nearly all actives have a fitted effect of over 55% in size
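Yeast A-beta toxicity model in growth medium with pinned compounds, 48 h at 30 C; growth read as absorbance at 600 nm. Normalized to FeCl3/clioquinol equimolar mix (positive) and DMSO (negative).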
Starred values were filed as active, the others as inactive; i = inactive; ? = inconclusive; . = no result shown; [ ] = remark or other dose. Only some compounds are listed: those with a hit (about 2.1% of all), similar ones and a draw of the others. Calls follow the shape of the dose curve; as a rule, active = well fitted curve in the direction sought with a large enough effect; inconclusive = small, poorly fitted or top-dose-only effect, or another doubt; inactive = no such curve, though single readings can be large; an effect the other way counts as inactive or inconclusive. Potency is read from the fitted curve at half-maximal effect.

SMILES | aSyn rescue | TDP-43 yeast inh | FUS suppressor | Abeta rescue
Cc1cccc(-c2nc(C)c(CCNC(=O)C(=O)Nc3c(C)cc(C)cc3C)s2)c1 | 5.8% | 12.9% | i | i
CCc1cccc(C)c1NC(=O)CSc1nc2ccccc2nc1Cc1ccccc1 | . | 21.1% | i | i
CC(C)(C)c1ccc(-c2noc(CCC(=O)NC3CC3)n2)cc1 | . | . | i | .
Cc1cccc(NS(=O)(=O)c2ccc(C(=O)N3CCN(c4ccccc4O)CC3)cc2)c1C | -0.2% | 15.0% | 31.6µM* | i
COc1ccccc1C1CC(c2c(-c3ccccc3)c3cc(Cl)ccc3[nH]c2=O)=NN1S(C)(=O)=O (stereo not given) | -0.7% | -2.0% | ? | i
COc1ccc2nc(NC(C)=O)sc2c1 | -6.0% | 21.5% | i | i
S=C(NCCc1ccccc1)NCc1cccc(Cl)c1 | 4.0% | 22.6% | i | 15.8µM*
O=C(c1ccccc1)N1CCN=C1SCc1ccc([N+](=O)[O-])cc1 | 2.1% | 10µM* | i | i
CC(=O)c1cc(-c2ccccc2)n(CC(=O)NCc2ccccc2)c1C | . | . | i | .
Cc1cc(C)cc(Cn2ncc(Cl)c(Cl)c2=O)c1 | 1.4% | 17.8µM* | . | i
COC(=O)c1ccc(/C=C/C(=O)O)cc1 | -6.6% | 35.5µM* | i | i
COc1ccc(NCC(O)COc2ccc(C(C)(C)C)cc2)cc1 (stereo not given) | 24.2% | 15.8µM* | i | ?
O=C(C[n+]1ccccc1Cl)c1ccc2ccccc2c1 | 3.0% | . | . | .
COc1cccc(C(NC(C)=O)c2ccc3cccnc3c2O)c1 (stereo not given) | ? | 3.7% | ? | ?
CCOC(=O)[C@]12CCCC3=C1N(CCC3)C(=O)[C@@H](CC(=O)NCc1ccc(OC)c(OC)c1)C2 | . | . | i | .
Cc1cccc(C2=NN(c3ccccc3)[C@@H](C(=O)N3CCOC3=O)[C@@H]2c2ccc(F)cc2)c1 | 22.9% | 1.3% | 5.62µM* | i
COc1cc(C(=O)NC2CC(=O)N(c3cccc(F)c3)C2)cc(OC)c1OC (stereo not given) | . | 23.2% | i | i
O=C(NCC1CCCO1)c1ccccc1NS(=O)(=O)c1cc([N+](=O)[O-])ccc1Cl (stereo not given) | 22.4µM* | -18.3% | . | i
Cc1cccc(C)c1-n1nnnc1C1c2ccccc2C(=O)N1CCc1ccccc1F (stereo not given) | 7.6% | 35.5µM* | i | i
Cc1ccc(Cc2c(-c3cccc(Cl)c3)nc3ccc(C)cn23)cc1 | 6.1% | 28.2µM* | i | i
O=C(N/N=C/C=C/c1ccco1)c1ccccc1Cl | 9.3% | -6.6%[1.82 µM] | 39.8µM* | i
Cc1cccc(-c2cnn(-c3ccccc3)c2N)c1 | 0.9% | ? | i | i
Cc1ccccc1Cn1cc(CN2[C@H](CC(C)C)COc3cc(Br)ccc3S2(=O)=O)nn1 | . | . | i | .
CCCCCCCCCCOC(=O)Cn1c(COc2ccccc2)[n+](C)c2ccccc21 | -13.2% | -84.2% | i | i
Cc1ccc2c(c1)[C@H]1[C@H](CO2)[C@H](c2ccccc2)[C@]2(C)C(=O)N(Cc3ccc(F)cc3)CC(=O)N12 | 0.4% | 21.4% | i | 15.8µM*
SMILES | aSyn rescue | TDP-43 yeast inh | FUS suppressor | Abeta rescue
CC(C)C[C@H](NC(=O)c1nc[nH]c1C(=O)NC1CCN(C(=O)OC(C)(C)C)CC1)C(=O)OC(C)(C)C | -2.5% | 1.6% | 14.1µM* | i
Cc1nc(Cl)sc1C(=O)Nc1ccc(F)cc1 | -1.8% | 2.7% | i | i
CCCc1cc(=O)[nH]c(-n2[nH]c3c(c2=O)CCCC3)n1 | 25.1µM* | -18.6% | i | ?
O=C(O)c1nn(CCOc2ccc(Br)cc2)c(=O)c2ccccc12 | 4.1% | 12.6µM* | i | i
CCc1cccc(-n2nnc(-c3nc(-c4cccs4)no3)c2N)c1 | . | 0.0% | i | i
CN(Cc1ccccc1)C(=O)c1ccc2c(c1)N(Cc1ccccc1F)C(=O)c1ccccc1S2(=O)=O | . | 0.5% | 31.6µM* | i
COc1ccc(NC(=O)C(Cl)=C(Cl)Cl)cn1 | 6.3% | 12.6µM* | i | i
COc1ccccc1CN=c1c([N+](=O)[O-])nn(-c2ccc3c(c2)OCCO3)n1O | 5.6% | 17.8µM* | i | i
COc1cc(C(NC(=O)C(F)(F)F)C2CCCC=C2c2ccccc2)cc(OC)c1OC (stereo not given) | . | . | i | .
Cc1ccc(Cn2ncc(Cl)c(Cl)c2=O)cc1 | 1.3% | ? | . | i

From PubChem
